The chains are these.
B1: PhoQ; a variant is named by its letters at X, in order, P23837 (parent)
chain: MKKLLRLFFPLSLRVRFLLATAAVVLVLSLAYGMVALIGYSVSFDKTTFRLLRGESNLFYTLAKWENNKLHVELPENIDKQSPTMTLIYDENGQLLWAQRDVPWLMKMIQPDWLKSNGFHEIEADVNDTSLLLSGDHSIQQQLQEVREDDDDAEMTHSVAVNVYPATSRMPKLTIVVVDTIPVELKSSYMVWSWFIYVLSANLLLVIPLLWVAAWWSLRPIEALAKEVRELEEHNRELLNPATTRELTSLVRNLNRLLKSERERYDKYRTTLTDLTHSLKTPLXXLQXXLRSLRSEKMSVSDAEPVMLEQISRISQQIGYYLHRASMRGGTLLSRELHPVAPLLDNLTSALNKVYQRKGVNISLDISPEISFVGEQNDFVEVMGNVLDNACKYCLEFVEISARQTDEHLYIVVEDDGPGIPLSKREVIFDRGQRVDTLRPGQGVGLAVAREITEQYEGKIVAGESMLGGARMEVIFGRQHSAPKDE

The full ranking holds about 140,000 sequences; the median of “enrichment ratio after two sorts for PhoP signalling” is about 0, and the highest 2% start at about 11. For the sample, the highest values were picked, then their nearest neighbours and some sequences at random.

Variants of B1 are the subject of the experiment. The experiment in a line: enrichment ratio after two sorts for PhoP signalling (ratio (wild type AVST 3.29)); higher = more functional. Conditions: with PhoP (E. coli).
Take SWFD: the enrichment ratio is not above 0.25.
For the variant HSAA, the enrichment ratio is not above 0.25.
Then FPVD, with not above 0.25.
Turning to VQYV, the enrichment ratio was not above 0.25.
As to DVLV, the enrichment ratio is not above 0.25.
Turning to PCEH, the enrichment ratio is not above 0.25.
For WFYE, the enrichment ratio was not above 0.25.
Regarding LTRP, the enrichment ratio is not above 0.25.
Then YRLF, with not above 0.25; and ANNM, with 12.9; and ANCK, with 6.46.
For ANPM the value was not above 0.25.
Then RPWW, with not above 0.25; and HFCW, with not above 0.25; and QNHV, with not above 0.25.
QNGM: the enrichment ratio was found to be 16.
For QNGV the value was 22.1.
For QNYM the value was not above 0.25; for QNGD, not above 0.25.
Then QRGV, with not above 0.25; and EKNQ, with not above 0.25.
NNYE: the enrichment ratio was not above 0.25.
For HMKK the value was not above 0.25; for DNAG, not above 0.25.
In the case of FMVV, the enrichment ratio was not above 0.25.
As to MREV, the enrichment ratio is not above 0.25.
For HMSI the value was not above 0.25; for QCTL, not above 0.25; for YHCQ, not above 0.25.
For the variant SHCQ, the enrichment ratio came out at 21.1.
In the case of VHCQ, the enrichment ratio was not above 0.25.
Then THCQ, with 14.3.
Then SHCI, with 6.63; and SHCA, with 2.47; and PQRE, with not above 0.25.
As to TLYI, the enrichment ratio worked out at 0.826.
Then RITC, with not above 0.25.
RFYH: the enrichment ratio was not above 0.25.
Then FWFN, with not above 0.25; and ERAC, with not above 0.25.
Then SPAL, with not above 0.25; and SKRL, with not above 0.25; and SKAL, with 12.2.
Take SFAL: the enrichment ratio was not above 0.25.
For SAAL the value was 12.8.
Turning to KYAL, the enrichment ratio was not above 0.25.
Turning to SQAL, the enrichment ratio amounted to 7.54.
Consider SNAL, for which the enrichment ratio turned out to be 12.1.
Take SKNL: the enrichment ratio is not above 0.25.
For SIAL, the enrichment ratio was found to be 15.1.
For RIAL, the enrichment ratio was not above 0.25.
For SRAL the value was not above 0.25; for ETHL, not above 0.25; for VYRH, not above 0.25.
For PVYN the value was not above 0.25.
In the case of RLWM, the enrichment ratio is not above 0.25.
Then LPNQ, with not above 0.25.
Turning to YSKE, the enrichment ratio is not above 0.25.
Then NNAF, with not above 0.25; and TTGS, with 8.05.
For WDHH, the enrichment ratio is not above 0.25.
Then GVIH, with not above 0.25; and QAPP, with not above 0.25.
For SSAL the value was 12.2.
Then TIAL, with 12.9.
In the case of ITAL, the enrichment ratio was found to be 0.733.
For STAL the value was 11.5.
Regarding YTAL, the enrichment ratio was not above 0.25.
Then SLAL, with 10.6; and QEAL, with not above 0.25; and WIAL, with not above 0.25.
Then TTAL, with 18.4; and MTAL, with 5.98; and NIAL, with 1.57.
Turning to NSAL, the enrichment ratio is not above 0.25.
Then YSQQ, with not above 0.25.
On to PRCN, for which the enrichment ratio was not above 0.25.
For RSCH the value was not above 0.25; for DCRN, not above 0.25; for MFPC, not above 0.25.
For YLTE the value was not above 0.25.
On to METL, for which the enrichment ratio was 3.99.
For MMTL the value was 13.2; for WITL, 0.966; for TSTL, 20.7.
Consider NVTL, for which the enrichment ratio is not above 0.25.
Then MATL, with 7.59; and FVLT, with not above 0.25.
Regarding WYAY, the enrichment ratio is not above 0.25.
For KNFK the value was not above 0.25; for MYGA, not above 0.25; for GWFA, not above 0.25.
RSRM: the enrichment ratio is not above 0.25.
For GCLN the value was 11.5; for GCLS, 19.3; for GCNL, not above 0.25.
As for GCLA, the enrichment ratio worked out at 6.8.
Turning to KCLN, the enrichment ratio was not above 0.25.
Then GCLT, with 6.49; and VRSC, with not above 0.25.
For YKWM the value was not above 0.25.
GGSC: the enrichment ratio was 9.93.
As for TGSC, the enrichment ratio came out at 20.2.
Then FVSC, with not above 0.25.
Take NGSC: the enrichment ratio was not above 0.25.
Regarding QGSC, the enrichment ratio is 12.
For FFSC the value was not above 0.25; for FEYD, not above 0.25.
Then FCVK, with not above 0.25.
For ESKA the value was not above 0.25.
Take NEVN: the enrichment ratio was not above 0.25.
For VAFL the value was 3.05; for WLWC, not above 0.25; for GGWL, not above 0.25.
On to QCGD, for which the enrichment ratio is not above 0.25.
Then QCNL, with not above 0.25; and QCWI, with 37.7.
On to QCWL, for which the enrichment ratio came out at 13.1.
Then QCDS, with not above 0.25; and VIGT, with not above 0.25; and IMSW, with not above 0.25.
Then VEWS, with 2.49; and VEWG, with 18.1.
In the case of VEWI, the enrichment ratio turned out to be 12.2.
Then VLWG, with not above 0.25; and VRWG, with not above 0.25; and VRWH, with not above 0.25.
With VEWH, the enrichment ratio was determined as 13.7.
For VELA the value was not above 0.25.
Then VLWH, with not above 0.25; and PTWI, with not above 0.25.
As to FAIR, the enrichment ratio is not above 0.25.
As for IVHI, the enrichment ratio is not above 0.25.
For MQLF the value was 2.66.
For IWYQ the value was not above 0.25.
For ATSW, the enrichment ratio worked out at 1.32.
Then HLTG, with 1.04.
Then KALG, with not above 0.25.
Then NALG, with 0.397; and GCLG, with 14.9.
Consider SALG, for which the enrichment ratio was found to be 15.9.
For STLG, the enrichment ratio is 14.5.
For PTLG the value was not above 0.25; for QCLG, 2.4.
For SWLG the value was not above 0.25; for PWLG, not above 0.25; for SPLG, not above 0.25.
For KCLG the value was not above 0.25.
Consider SCLG, for which the enrichment ratio is 12.6.
For WEVH the value was not above 0.25; for HANP, not above 0.25; for NMEQ, not above 0.25.
Then ILFS, with not above 0.25; and QRWI, with not above 0.25; and ISPF, with not above 0.25.
